{
  "source": "ChEMBL document CHEMBL3988442",
  "about": "“University of Dundee, Small-Polar-MMV Screening Library” (2021)",
  "note": "Out of some 38,000 compounds screened, about 1,200 (3.2%) showed an effect of 50% or more. The median lay at about -58%. The full list was thinned out, with strong results kept by preference.",
  "data": [
    {"test_system": "Plasmodium falciparum", "test": "Calibr Malaria Delayed Death Assay SOP", "assay_type": "functional, organism-based", "design": "scale not given: in the data most compounds retested in dose-response had high values", "details": "concentration 4.99e-06 (unit not given; other assays of the set use mol/L)", "units": {"Percent Effect": "%"}, "values": [
      {"compound": "COc1ccc(C(C)NC(=O)N2CCNC(=O)CC2)cc1F", "note": "(configuration not stated)", "Percent Effect": -89.17},
      {"compound": "CNC(=O)c1cn(C)c(-c2nc3cc(NC(C)=O)ccc3n2C)c1OC", "Percent Effect": -25.75},
      {"compound": "Cc1nc(C)c(C(=O)N2CCN(CCOc3ccccc3C)CC2)o1", "Percent Effect": -41.56},
      {"compound": "CCCn1ccnc1CN1CCc2[nH]cnc2C1Cc1ccccc1", "note": "(configuration not stated)", "Percent Effect": 64.79},
      {"compound": "CCc1ccc(CN(CCN(C)C)Cc2ccc(C)s2)nc1", "Percent Effect": 91.79},
      {"compound": "O=C(O)C(F)(F)F.O=C(O)C(F)(F)F.c1cnc(N2CCO[C@H]3CN(Cc4ccsc4)C[C@H]32)nc1", "Percent Effect": 32.67},
      {"compound": "CC(c1ccc(C(F)(F)F)cc1)N1CCN(CCS(C)(=O)=O)CC1", "note": "(configuration not stated)", "Percent Effect": -72.63},
      {"compound": "Cc1nn(C)c(C)c1CN(C)C(C(=O)O)c1ccc(F)cc1F", "note": "(configuration not stated)", "Percent Effect": -28.09},
      {"compound": "CCC(=O)NCC(=O)NC(Cc1ccccc1)c1sccc1C", "note": "(configuration not stated)", "Percent Effect": 84.56},
      {"compound": "Cl.Cn1cccc1C(=O)N1CCc2c(CNS(C)(=O)=O)cncc2C1", "Percent Effect": -73.02},
      {"compound": "CC(C)c1ccc(CN2CCC3(CCCN(c4nncs4)C3)C2)cc1.O=C(O)C(F)(F)F", "note": "(configuration not stated)", "Percent Effect": 73.03},
      {"compound": "CO[C@H]1CC[C@H]2[C@H]1OCCN2C(=O)c1nn(C)c2ccccc12", "Percent Effect": -87.32},
      {"compound": "COCC(=O)N1CCC2(CCCN(Cc3cc(OC)ccc3F)C2)C1", "note": "(configuration not stated)", "Percent Effect": -77.74},
      {"compound": "Cn1ccnc1CN1CC2(CCN(Cc3ccncc3)C2)C1", "Percent Effect": -45.53},
      {"compound": "CCCc1noc(CN2CCC(C(=O)Nc3cnn(CC)c3)CC2)n1", "Percent Effect": -105},
      {"compound": "c1ccc(Cc2noc(CN3CCCC(Cn4cncn4)C3)n2)cc1", "note": "(configuration not stated)", "Percent Effect": -77.91},
      {"compound": "Cc1cc(-c2cnn(CCNC(=O)CCn3cccn3)c2C2CC2)on1", "Percent Effect": -69.32},
      {"compound": "Cc1cc(N2CCC3(CCCN(C4CCOCC4)C3=O)C2)ccn1", "note": "(configuration not stated)", "Percent Effect": -85.7},
      {"compound": "CN(C)c1nc(N)nc(CN2CCCC2c2cccs2)n1", "note": "(configuration not stated)", "Percent Effect": 52.44},
      {"compound": "CC(C)CC(=O)NS(=O)(=O)c1ccc2c(c1)OCCCO2", "Percent Effect": -13.67},
      {"compound": "Cn1cccc1C(=O)N1CCN(Cc2cccnc2)c2ncccc2C1.O=C(O)C(F)(F)F.O=C(O)C(F)(F)F", "Percent Effect": -59.69},
      {"compound": "COc1ccc(OC)c(CN2CCN(Cc3cscn3)CC2)c1", "Percent Effect": -31.14},
      {"compound": "Cn1cccc1C(=O)NC(C)(C(N)=O)c1cccc(Cl)c1", "note": "(configuration not stated)", "Percent Effect": -31.46},
      {"compound": "O=C(O)C(F)(F)F.O=C(O)C(F)(F)F.O=C1NC2(CCN(Cc3ccoc3)CC2)CC1c1ccncc1", "note": "(configuration not stated)", "Percent Effect": -15.5},
      {"compound": "Cc1nc(N2CCCC2)nc2c1CCN(C(=O)C(C)C)CC2", "Percent Effect": -54.78},
      {"compound": "CCn1nc(C)c(C(=O)NCc2csc(C3CC3)n2)c1C", "Percent Effect": -85.55},
      {"compound": "Cc1nnc(NCC2(c3ccccc3)CCC2)c(C#N)c1C", "Percent Effect": -38.66},
      {"compound": "CNC(=O)CN(C)CC1(c2ccc(Br)cc2)CC1", "Percent Effect": 20.85},
      {"compound": "COc1ccc(-c2cnc(NC(C)=O)[nH]2)cc1", "Percent Effect": -138},
      {"compound": "CCN1CCCC1CN(CCN(C)C)S(=O)(=O)c1ccc(C#N)cc1", "note": "(configuration not stated)", "Percent Effect": 58.03},
      {"compound": "Cc1cc(CN(C)C(=O)c2ccc(OCC(F)(F)F)nc2)no1", "Percent Effect": -117.9},
      {"compound": "CSCCC(=O)N1CCCC1c1nnc2n1CCCCC2", "note": "(configuration not stated)", "Percent Effect": -119.3},
      {"compound": "O=C(CSC1CCc2ccccc2NC1=O)NCc1ccccc1", "note": "(configuration not stated)", "Percent Effect": -28.24},
      {"compound": "COC(=O)CC(c1ccc(O)c(Cl)c1)c1oc(C)cc(=O)c1O", "note": "(configuration not stated)", "Percent Effect": -28.31},
      {"compound": "Cc1nc(C)n(CC2CN(CCCOc3ccccc3)CCO2)n1", "note": "(configuration not stated)", "Percent Effect": -31.23},
      {"compound": "Cc1nc(-c2cccc(N3CCC(N4CCCC4)CC3)c2)cs1", "Percent Effect": 70.2},
      {"compound": "Fc1cccc(-n2cc(CN3CCCCC3CCn3ccnc3)cn2)c1", "note": "(configuration not stated)", "Percent Effect": 67.59},
      {"compound": "COc1ccc(CN2C[C@@H]3COC[C@@H](N4CCN(C)CC4)[C@@H]3C2)cc1.O=C(O)C(F)(F)F.O=C(O)C(F)(F)F.O=C(O)C(F)(F)F", "Percent Effect": 72.48},
      {"compound": "O[C@H]1CC[C@@H](Cc2cc(-c3ccccn3)on2)O[C@@H]1CNCC1CC1", "Percent Effect": -74.71},
      {"compound": "NC(=O)CCNC(=O)NCC1(c2ccccc2Cl)CCC1", "Percent Effect": -18.8},
      {"compound": "CS(=O)(=O)CCCNCc1c(Cl)cccc1N1CCCC1", "Percent Effect": 71.32},
      {"compound": "CN(C)[C@@H]1CCN(c2ncc(F)cn2)[C@H]1Cc1ccncc1.O=C(O)C(F)(F)F.O=C(O)C(F)(F)F", "Percent Effect": 27.12},
      {"compound": "COc1ccc(CC(C)(O)CNC(=O)Cc2cccs2)cc1", "note": "(configuration not stated)", "Percent Effect": -86.25},
      {"compound": "CCCC1(CNCc2ncc[nH]2)CCC1", "Percent Effect": 24.35},
      {"compound": "CCn1ncnc1C(C)Nc1cc(C)c2ccc(SC)cc2n1", "note": "(configuration not stated)", "Percent Effect": -98.68},
      {"compound": "CCc1ccc(CN(C/C=C/c2ccccc2)CCOC)nc1", "Percent Effect": 52.86},
      {"compound": "COc1ccc(-n2nnnc2C(C)(C)Nc2ccc(C)cc2C)cc1", "Percent Effect": -134.7},
      {"compound": "Cc1n[nH]cc1CNCc1cccc(OCC(F)(F)F)c1.Cl", "Percent Effect": 56.25},
      {"compound": "CCC(CC)C(=O)NCCC(=O)N1CCN(c2ccccn2)CC1", "Percent Effect": -127.9},
      {"compound": "CC(C)(C)c1cn2c(n1)C(CNCc1ccccn1)CCC2", "note": "(configuration not stated)", "Percent Effect": 92.56},
      {"compound": "Cc1nn(CC(C)C)c(N(C)C)c1CNCc1ccc(CO)c(F)c1", "Percent Effect": -6.96},
      {"compound": "Cc1cccc(NC(=O)C2(n3cnnn3)CCCCC2)n1", "Percent Effect": -65.2},
      {"compound": "Cc1cccc(C(C)NCC2CCS(=O)(=O)CC2)c1", "note": "(configuration not stated)", "Percent Effect": 7.654},
      {"compound": "Cc1c(C(=O)NC2=NCCS2)cnn1-c1ccc(Cl)cc1", "Percent Effect": -71.42},
      {"compound": "CCOCCNCC1CCN(CCO)CC1", "Percent Effect": -86.72},
      {"compound": "COCCNCC1(O)CCCN(Cc2ccc(F)c(F)c2)C1=O", "note": "(configuration not stated)", "Percent Effect": 23.01},
      {"compound": "Cn1c(-c2cc3n(n2)CCCN(CC(=O)O)C3)nc2ccccc21", "Percent Effect": -285},
      {"compound": "CCn1c(C)cc(C(=O)Nc2ccccc2CN(C)C(C)=O)c1C", "Percent Effect": -65.04},
      {"compound": "O=C(O)C(F)(F)F.O=C(c1cnccn1)N1C[C@@H](OCc2ccncc2)[C@@H]2OCCC[C@@H]21", "Percent Effect": -88.13},
      {"compound": "Cn1cnc(S(=O)(=O)N2CCN(Cc3ccco3)CC2)c1Cl", "Percent Effect": -15.28},
      {"compound": "COc1ccc(C(=O)N(CCO)Cc2ccccc2)c(OC)n1", "Percent Effect": -39.82},
      {"compound": "COC1CN(C(=O)NCC(N)=O)CCC(=O)N(C)c2ccccc21", "note": "(configuration not stated)", "Percent Effect": -44.55},
      {"compound": "Fc1cccc(C(NCc2ncc[nH]2)c2ccccn2)c1", "note": "(configuration not stated)", "Percent Effect": 91.42},
      {"compound": "O=C(O)C(F)(F)F.O=C(O)C(F)(F)F.c1cnc(N2CCOCC3(CCCN(Cc4cccs4)C3)C2)nc1", "note": "(configuration not stated)", "Percent Effect": -21.37},
      {"compound": "CC(C)Oc1ncccc1CNC(=O)c1ccc(=O)[nH]n1", "Percent Effect": -94.73},
      {"compound": "Cc1ccc(CN2CCc3c(COC(C)C)nn(C)c3C2)s1.O=C(O)C(F)(F)F", "Percent Effect": -19.42},
      {"compound": "COc1c(CNC2CCCOc3ccccc32)c(C)nn1C", "note": "(configuration not stated)", "Percent Effect": -45.12}
    ]}
  ]
}
